Here are results for eight compounds from PubChem BioAssay (NCI).

Some test systems named below: HCT-15 colon; HT29 colon; SNB-19 CNS; U251 CNS; PC-3 prostate; SK-MEL-5 melanoma; UACC-62 melanoma; LOX IMVI melanoma; SK-MEL-28 melanoma; SK-MEL-2 melanoma; EKVX NSCLC; SN12C renal; UO-31 renal; TK-10 renal; ACHN renal; CAKI-1 renal; A498 renal; CCRF-CEM leukemia; MOLT-4 leukemia.
What all share (assay): NCI-60 one-dose screen, 48 h (100 = growth as untreated, 0 = no growth, -100 = all killed)
Common to all, as to conditions: 10 µM unless noted

About 83,000 compounds went through this panel and 20% of them were active in at least one assay; those are over-represented in the sample as a whole.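 Cells were grown in 96-well plates and exposed to the test compound at a single concentration for 48 hours; results are reported as percent growth, with values below 10 considered active.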 A number with no mark means an inactive call. Activity calls are given as the source filed them.

Consider `COc1cc(NC(N)=NCCC(C)(C)c2ccc(C(F)(F)F)cc2)ncc1C#N`, for which the growth in the assay with HCT-15 colon is 14.6%; in the assay with HT29 colon, -37% (active); with SNB-19 CNS, 48.4%; in the assay with U251 CNS, -37.4% (active); in the assay on PC-3 prostate, 25.4%; with SK-MEL-5 melanoma it was -80.2% (active). Further, the growth was 10.4% with UACC-62 melanoma; 18.3% in the assay with LOX IMVI melanoma; -55.6% (active) in the assay on SK-MEL-28 melanoma; 48.8% in the assay with SK-MEL-2 melanoma; 24.8% in the assay on EKVX NSCLC; 27.4% in the assay with SN12C renal. For the same compound, the growth was 4.93% (active) with UO-31 renal; 13.8% in the assay on TK-10 renal; 45.1% in the assay with ACHN renal; 40.8% in the assay on CAKI-1 renal; 48.1% in the assay with A498 renal; 24.6% in the assay with CCRF-CEM leukemia. For the same compound, the growth with MOLT-4 leukemia was -10.7% (active).
With `Cc1cc(N/N=C/c2nc(-c3ccc(Br)cc3)oc2C)c2cc(Cl)ccc2n1`, the growth in the assay with HCT-15 colon is 37.9%; in the assay on HT29 colon, 13.5%; in the assay with SNB-19 CNS it was 60.1%; in the assay on U251 CNS it was 13.9%; with PC-3 prostate it was 80.7%; with SK-MEL-5 melanoma it was 92.6%. Further, the growth in the assay with UACC-62 melanoma is 82.9%; in the assay on LOX IMVI melanoma it was 20.8%; in the assay with SK-MEL-28 melanoma, 60.7%; in the assay on SK-MEL-2 melanoma it was 110%; in the assay on EKVX NSCLC it was 95.7%; in the assay on SN12C renal it was 48.4%. The growth in the assay on UO-31 renal is 86.6%; with TK-10 renal, 114%; in the assay with ACHN renal, 86.9%; in the assay on CAKI-1 renal it was 96.2%; in the assay on A498 renal it was 85.5%; in the assay with CCRF-CEM leukemia it was -16.6% (active). Also, the growth in the assay on MOLT-4 leukemia is 3.49% (active).
Regarding `O=C(O)c1nc(-c2ccccc2)oc1N1CCOCC1`, the growth in the assay with HCT-15 colon is 101%; with HT29 colon, 108%; with SNB-19 CNS, 92.3%; in the assay with U251 CNS it was 90.9%; in the assay with PC-3 prostate, 100%; in the assay on SK-MEL-5 melanoma, 105%. In addition, the growth was 85.2% in the assay on UACC-62 melanoma; 108% in the assay with LOX IMVI melanoma; 98.7% in the assay with SK-MEL-28 melanoma; 97% with SK-MEL-2 melanoma; 104% with EKVX NSCLC; 99% in the assay with SN12C renal. Further, the growth in the assay on UO-31 renal was 81.6%; in the assay on TK-10 renal, 91.9%; in the assay with ACHN renal it was 101%; in the assay on CAKI-1 renal it was 92.2%; in the assay on A498 renal, 114%; in the assay with CCRF-CEM leukemia it was 107%. The growth in the assay on MOLT-4 leukemia is 105%.
For `CCCCOc1ccc(/C=C2/SC(N3CCOCC3)=NC2=O)cc1OCC`, the growth in the assay with HCT-15 colon is 98.6%; in the assay on HT29 colon, 104%; in the assay on SNB-19 CNS, 90.8%; in the assay on U251 CNS, 95.2%; in the assay with PC-3 prostate, 87.1%; in the assay on SK-MEL-5 melanoma it was 98.7%. In addition, the growth was 88.6% in the assay with UACC-62 melanoma; 89.1% in the assay on LOX IMVI melanoma; 97.4% in the assay on SK-MEL-28 melanoma; 102% with SK-MEL-2 melanoma; 90.8% with EKVX NSCLC; 85.2% in the assay with SN12C renal. The growth is 79.4% with UO-31 renal; 116% in the assay on TK-10 renal; 96% with ACHN renal; 84.8% with CAKI-1 renal; 90.2% in the assay on A498 renal; 90% in the assay with CCRF-CEM leukemia. The growth with MOLT-4 leukemia is 101%.
In the case of `COc1ccc(Nc2[nH]n3c(=O)cc(C)nc3c2C(N)=O)c(OC)c1`, the growth in the assay with HCT-15 colon was 102%; with HT29 colon, 92.2%; with SNB-19 CNS it was 96%; in the assay on U251 CNS, 94.1%; in the assay with PC-3 prostate it was 99.7%; in the assay on SK-MEL-5 melanoma, 98.1%. In addition, the growth is 84% in the assay with UACC-62 melanoma; 95.6% in the assay on LOX IMVI melanoma; 109% in the assay with SK-MEL-28 melanoma; 94% with SK-MEL-2 melanoma; 101% with EKVX NSCLC; 96.6% in the assay with SN12C renal. The growth is 87.5% with UO-31 renal; 88.2% in the assay on TK-10 renal; 96.8% with ACHN renal; 90.2% with CAKI-1 renal; 86.1% in the assay with A498 renal; 101% with CCRF-CEM leukemia. Also, in the assay with MOLT-4 leukemia, the growth was 116%.
For the compound `CCOC(=O)c1cn2c3c(cccc3c1=O)C(=O)/C(=C/c1cccc(Cl)c1Cl)C2`, the growth in the assay with HCT-15 colon is 117%; in the assay with HT29 colon, 99.9%; in the assay on SNB-19 CNS it was 94.9%; with U251 CNS, 94.6%; in the assay on PC-3 prostate it was 90.8%; with SK-MEL-5 melanoma it was 91.2%. The growth with UACC-62 melanoma was 67.9%; in the assay with LOX IMVI melanoma it was 99.7%; in the assay on SK-MEL-28 melanoma, 106%; in the assay with SK-MEL-2 melanoma, 87.7%; with EKVX NSCLC, 99.3%; with SN12C renal, 94.2%. For the same compound, the growth in the assay on UO-31 renal was 61.7%; in the assay on TK-10 renal, 100%; in the assay with ACHN renal, 106%; with CAKI-1 renal, 91.6%; in the assay with A498 renal, 99.1%; in the assay on CCRF-CEM leukemia, 99.2%. Further, the growth in the assay on MOLT-4 leukemia is 102%.
Take `O=C(CN1CCN(c2cc3c(cc2F)c(=O)c(C(=O)N/N=C/c2ccccc2O)cn3C2CC2)CC1)N/N=C\c1ccccc1O`: the growth with HCT-15 colon is 18.4%; with HT29 colon it was 39.2%; in the assay with SNB-19 CNS, 29.9%; in the assay on U251 CNS, 24.8%; in the assay on PC-3 prostate, 30.3%; with SK-MEL-5 melanoma, -47.5% (active). For the same compound, the growth is 0.0993% (active) with UACC-62 melanoma; 2.01% (active) in the assay with LOX IMVI melanoma; 20.7% in the assay on SK-MEL-28 melanoma; 33.2% in the assay on SK-MEL-2 melanoma; 23% in the assay on EKVX NSCLC; 24.7% in the assay with SN12C renal. In addition, the growth is 4.8% (active) in the assay on UO-31 renal; 43.2% with TK-10 renal; 13.5% with ACHN renal; 5.22% (active) with CAKI-1 renal; 86.1% with A498 renal; 8.24% (active) in the assay with CCRF-CEM leukemia. Besides, the growth with MOLT-4 leukemia was 9.45% (active).
Take `N#Cc1c(Nc2ccccc2)nc2n(c1=O)-c1ccccc1Sc1ccccc1-2`: the growth is 90.3% with HCT-15 colon; 84.1% in the assay with HT29 colon; 77.9% in the assay on SNB-19 CNS; 89.4% in the assay with U251 CNS; 61.3% in the assay on PC-3 prostate; 68.1% in the assay with SK-MEL-5 melanoma. Moreover, the growth is 69.1% in the assay with UACC-62 melanoma; 83.9% with LOX IMVI melanoma; 83.8% with SK-MEL-28 melanoma; 86.9% with SK-MEL-2 melanoma; 73% in the assay with EKVX NSCLC; 77.7% in the assay on SN12C renal. The growth in the assay with UO-31 renal was 53.4%; in the assay with TK-10 renal, 105%; in the assay with ACHN renal, 68.3%; in the assay on CAKI-1 renal, 70.8%; in the assay on A498 renal, 90.2%; in the assay on CCRF-CEM leukemia it was 63.4%. Besides, in the assay with MOLT-4 leukemia, the growth was 51.9%.
